Data: the supplement of paper PMC11732987, “Enantioselective OTUD7B fragment discovery through chemoproteomics screening and high-throughput optimisation” (Communications Chemistry, 2025)

Legend:
Experiment in all cases: log2 ratio of Biotin-Ahx-Ub-VS probe labelling (fragment/DMSO); higher = less target engagement (more negative = stronger competition), active = hit call of the paper (q ≤ 0.05, log2 ratio ≤ -1)
Conditions in all cases: compound concentration: 200 uM; treatment time: 3 h
[1] = target: USP34 (UniProt Q70CQ2)
Method in brief: (§1)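 Global-median-normalised Spectronaut label-free quantities were compared by unpaired t-test, and values are average log2 ratios of fragment over vehicle. Only proteins with ≥2 unique peptides were used. HEK293T lysate (495 µg per sample) was treated in triplicate with fragment at 200 µM or vehicle for 3 h and then with Biotin-Ahx-Ub-VS at 0.5 µM final for 1 h. Labelled DUBs were then NeutrAvidin-enriched, digested with LysC and trypsin, and run by diaPASEF LC-MS/MS.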

[2] = target: T1, USP36 (UniProt Q9P275)
T1 sequence (whole entry): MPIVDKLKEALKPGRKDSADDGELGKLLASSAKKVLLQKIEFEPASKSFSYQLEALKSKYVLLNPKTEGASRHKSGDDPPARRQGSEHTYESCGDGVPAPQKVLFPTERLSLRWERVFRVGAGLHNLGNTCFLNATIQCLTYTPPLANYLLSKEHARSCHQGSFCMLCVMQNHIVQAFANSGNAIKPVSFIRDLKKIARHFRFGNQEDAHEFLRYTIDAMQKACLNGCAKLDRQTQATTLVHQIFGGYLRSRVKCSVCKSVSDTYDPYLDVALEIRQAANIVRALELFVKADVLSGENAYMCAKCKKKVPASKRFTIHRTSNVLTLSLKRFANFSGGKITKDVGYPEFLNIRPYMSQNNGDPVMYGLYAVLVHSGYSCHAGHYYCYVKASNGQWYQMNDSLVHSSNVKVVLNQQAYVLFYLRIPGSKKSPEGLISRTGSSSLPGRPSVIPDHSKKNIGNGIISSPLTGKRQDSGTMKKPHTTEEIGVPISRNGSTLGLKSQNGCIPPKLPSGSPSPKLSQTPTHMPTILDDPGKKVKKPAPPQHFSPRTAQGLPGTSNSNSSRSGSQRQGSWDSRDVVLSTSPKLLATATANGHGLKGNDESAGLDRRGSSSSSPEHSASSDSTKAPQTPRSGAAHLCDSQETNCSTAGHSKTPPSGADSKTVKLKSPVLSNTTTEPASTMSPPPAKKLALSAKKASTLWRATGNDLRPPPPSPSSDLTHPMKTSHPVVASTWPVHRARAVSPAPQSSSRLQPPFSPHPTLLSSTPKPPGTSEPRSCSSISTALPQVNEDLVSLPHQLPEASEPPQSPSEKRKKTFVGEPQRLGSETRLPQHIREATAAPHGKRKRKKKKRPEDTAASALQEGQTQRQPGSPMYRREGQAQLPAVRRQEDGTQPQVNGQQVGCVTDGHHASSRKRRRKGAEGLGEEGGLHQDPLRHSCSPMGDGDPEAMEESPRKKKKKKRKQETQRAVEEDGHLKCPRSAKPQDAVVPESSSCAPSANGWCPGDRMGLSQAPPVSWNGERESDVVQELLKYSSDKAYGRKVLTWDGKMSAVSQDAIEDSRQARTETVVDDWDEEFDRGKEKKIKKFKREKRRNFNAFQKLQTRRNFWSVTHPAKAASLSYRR
Method in brief: as §1

[3] = target: T2, USP38 (UniProt Q8NB14)
T2 sequence (whole entry): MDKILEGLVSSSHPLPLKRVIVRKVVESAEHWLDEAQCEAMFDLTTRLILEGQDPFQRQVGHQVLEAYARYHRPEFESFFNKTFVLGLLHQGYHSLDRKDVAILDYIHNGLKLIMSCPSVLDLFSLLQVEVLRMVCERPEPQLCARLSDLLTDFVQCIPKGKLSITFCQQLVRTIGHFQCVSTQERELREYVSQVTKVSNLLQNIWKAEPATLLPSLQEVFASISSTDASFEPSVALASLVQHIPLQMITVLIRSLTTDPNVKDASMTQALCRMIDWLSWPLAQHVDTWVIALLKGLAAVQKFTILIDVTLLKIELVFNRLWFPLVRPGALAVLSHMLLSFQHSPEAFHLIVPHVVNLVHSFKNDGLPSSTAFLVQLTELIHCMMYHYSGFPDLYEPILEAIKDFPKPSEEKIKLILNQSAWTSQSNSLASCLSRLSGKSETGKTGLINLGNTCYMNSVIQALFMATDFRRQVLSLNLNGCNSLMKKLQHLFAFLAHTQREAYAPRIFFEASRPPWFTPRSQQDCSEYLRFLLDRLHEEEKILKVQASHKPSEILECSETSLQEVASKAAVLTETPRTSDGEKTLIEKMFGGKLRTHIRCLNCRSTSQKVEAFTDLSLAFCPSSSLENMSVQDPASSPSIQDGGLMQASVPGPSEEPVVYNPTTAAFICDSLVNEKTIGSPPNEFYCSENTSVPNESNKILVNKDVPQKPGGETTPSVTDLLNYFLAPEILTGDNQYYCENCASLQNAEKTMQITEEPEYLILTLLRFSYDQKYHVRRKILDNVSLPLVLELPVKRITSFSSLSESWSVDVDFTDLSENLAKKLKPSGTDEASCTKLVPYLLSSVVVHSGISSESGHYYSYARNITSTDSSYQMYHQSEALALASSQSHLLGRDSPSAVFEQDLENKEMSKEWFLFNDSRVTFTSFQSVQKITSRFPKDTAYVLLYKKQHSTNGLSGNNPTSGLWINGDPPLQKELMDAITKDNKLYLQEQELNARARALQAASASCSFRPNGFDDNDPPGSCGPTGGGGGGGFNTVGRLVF
Method in brief: as §1

[4] = target: T3, USP39 (UniProt Q53GS9)
T3 sequence (whole entry): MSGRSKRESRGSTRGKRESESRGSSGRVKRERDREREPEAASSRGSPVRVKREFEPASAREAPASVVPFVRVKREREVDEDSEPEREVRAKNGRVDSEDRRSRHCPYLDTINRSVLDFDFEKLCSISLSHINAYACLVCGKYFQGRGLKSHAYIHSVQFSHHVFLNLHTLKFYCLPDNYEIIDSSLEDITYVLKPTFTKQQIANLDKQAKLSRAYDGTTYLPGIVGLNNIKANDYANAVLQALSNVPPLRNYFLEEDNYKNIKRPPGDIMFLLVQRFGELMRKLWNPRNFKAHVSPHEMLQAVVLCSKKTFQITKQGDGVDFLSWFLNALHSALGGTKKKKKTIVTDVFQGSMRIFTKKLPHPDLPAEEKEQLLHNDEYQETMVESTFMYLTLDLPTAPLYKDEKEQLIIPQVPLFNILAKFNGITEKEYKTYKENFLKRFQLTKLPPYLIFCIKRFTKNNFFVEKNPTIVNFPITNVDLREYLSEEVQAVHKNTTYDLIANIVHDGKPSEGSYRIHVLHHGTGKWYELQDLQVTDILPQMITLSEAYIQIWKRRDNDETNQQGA
Method in brief: as §1

[5] = target: T4, USP4 (UniProt Q13107)
T4 sequence (whole entry): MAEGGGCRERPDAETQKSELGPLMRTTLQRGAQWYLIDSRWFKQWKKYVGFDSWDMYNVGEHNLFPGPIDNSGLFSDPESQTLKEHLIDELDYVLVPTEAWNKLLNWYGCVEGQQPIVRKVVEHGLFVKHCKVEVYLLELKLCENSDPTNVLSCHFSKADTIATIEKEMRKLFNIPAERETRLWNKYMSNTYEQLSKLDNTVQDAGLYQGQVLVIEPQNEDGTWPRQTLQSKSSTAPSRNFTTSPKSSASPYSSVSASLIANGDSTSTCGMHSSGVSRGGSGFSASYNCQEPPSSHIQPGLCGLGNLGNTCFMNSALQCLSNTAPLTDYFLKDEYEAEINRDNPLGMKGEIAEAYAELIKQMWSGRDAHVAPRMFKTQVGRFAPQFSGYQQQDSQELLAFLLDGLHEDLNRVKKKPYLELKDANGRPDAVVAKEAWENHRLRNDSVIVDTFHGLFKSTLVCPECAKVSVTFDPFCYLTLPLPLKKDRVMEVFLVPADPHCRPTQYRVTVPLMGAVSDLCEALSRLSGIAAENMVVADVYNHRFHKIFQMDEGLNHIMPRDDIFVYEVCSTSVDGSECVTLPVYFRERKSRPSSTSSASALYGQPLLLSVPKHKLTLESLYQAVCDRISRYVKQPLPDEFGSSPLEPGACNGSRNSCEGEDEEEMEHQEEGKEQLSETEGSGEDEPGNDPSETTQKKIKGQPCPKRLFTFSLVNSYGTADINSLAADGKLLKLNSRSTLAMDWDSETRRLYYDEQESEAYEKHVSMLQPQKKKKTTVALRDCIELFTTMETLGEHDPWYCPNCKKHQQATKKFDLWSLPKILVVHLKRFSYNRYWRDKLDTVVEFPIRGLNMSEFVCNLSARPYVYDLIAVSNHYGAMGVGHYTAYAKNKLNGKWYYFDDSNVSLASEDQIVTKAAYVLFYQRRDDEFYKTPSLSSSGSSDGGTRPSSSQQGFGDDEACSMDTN
Method in brief: as §1

Measured: log2 ratio of Biotin-Ahx-Ub-VS probe labelling

Sequence of USP34 (Q70CQ2 whole entry, the tested form may be a part): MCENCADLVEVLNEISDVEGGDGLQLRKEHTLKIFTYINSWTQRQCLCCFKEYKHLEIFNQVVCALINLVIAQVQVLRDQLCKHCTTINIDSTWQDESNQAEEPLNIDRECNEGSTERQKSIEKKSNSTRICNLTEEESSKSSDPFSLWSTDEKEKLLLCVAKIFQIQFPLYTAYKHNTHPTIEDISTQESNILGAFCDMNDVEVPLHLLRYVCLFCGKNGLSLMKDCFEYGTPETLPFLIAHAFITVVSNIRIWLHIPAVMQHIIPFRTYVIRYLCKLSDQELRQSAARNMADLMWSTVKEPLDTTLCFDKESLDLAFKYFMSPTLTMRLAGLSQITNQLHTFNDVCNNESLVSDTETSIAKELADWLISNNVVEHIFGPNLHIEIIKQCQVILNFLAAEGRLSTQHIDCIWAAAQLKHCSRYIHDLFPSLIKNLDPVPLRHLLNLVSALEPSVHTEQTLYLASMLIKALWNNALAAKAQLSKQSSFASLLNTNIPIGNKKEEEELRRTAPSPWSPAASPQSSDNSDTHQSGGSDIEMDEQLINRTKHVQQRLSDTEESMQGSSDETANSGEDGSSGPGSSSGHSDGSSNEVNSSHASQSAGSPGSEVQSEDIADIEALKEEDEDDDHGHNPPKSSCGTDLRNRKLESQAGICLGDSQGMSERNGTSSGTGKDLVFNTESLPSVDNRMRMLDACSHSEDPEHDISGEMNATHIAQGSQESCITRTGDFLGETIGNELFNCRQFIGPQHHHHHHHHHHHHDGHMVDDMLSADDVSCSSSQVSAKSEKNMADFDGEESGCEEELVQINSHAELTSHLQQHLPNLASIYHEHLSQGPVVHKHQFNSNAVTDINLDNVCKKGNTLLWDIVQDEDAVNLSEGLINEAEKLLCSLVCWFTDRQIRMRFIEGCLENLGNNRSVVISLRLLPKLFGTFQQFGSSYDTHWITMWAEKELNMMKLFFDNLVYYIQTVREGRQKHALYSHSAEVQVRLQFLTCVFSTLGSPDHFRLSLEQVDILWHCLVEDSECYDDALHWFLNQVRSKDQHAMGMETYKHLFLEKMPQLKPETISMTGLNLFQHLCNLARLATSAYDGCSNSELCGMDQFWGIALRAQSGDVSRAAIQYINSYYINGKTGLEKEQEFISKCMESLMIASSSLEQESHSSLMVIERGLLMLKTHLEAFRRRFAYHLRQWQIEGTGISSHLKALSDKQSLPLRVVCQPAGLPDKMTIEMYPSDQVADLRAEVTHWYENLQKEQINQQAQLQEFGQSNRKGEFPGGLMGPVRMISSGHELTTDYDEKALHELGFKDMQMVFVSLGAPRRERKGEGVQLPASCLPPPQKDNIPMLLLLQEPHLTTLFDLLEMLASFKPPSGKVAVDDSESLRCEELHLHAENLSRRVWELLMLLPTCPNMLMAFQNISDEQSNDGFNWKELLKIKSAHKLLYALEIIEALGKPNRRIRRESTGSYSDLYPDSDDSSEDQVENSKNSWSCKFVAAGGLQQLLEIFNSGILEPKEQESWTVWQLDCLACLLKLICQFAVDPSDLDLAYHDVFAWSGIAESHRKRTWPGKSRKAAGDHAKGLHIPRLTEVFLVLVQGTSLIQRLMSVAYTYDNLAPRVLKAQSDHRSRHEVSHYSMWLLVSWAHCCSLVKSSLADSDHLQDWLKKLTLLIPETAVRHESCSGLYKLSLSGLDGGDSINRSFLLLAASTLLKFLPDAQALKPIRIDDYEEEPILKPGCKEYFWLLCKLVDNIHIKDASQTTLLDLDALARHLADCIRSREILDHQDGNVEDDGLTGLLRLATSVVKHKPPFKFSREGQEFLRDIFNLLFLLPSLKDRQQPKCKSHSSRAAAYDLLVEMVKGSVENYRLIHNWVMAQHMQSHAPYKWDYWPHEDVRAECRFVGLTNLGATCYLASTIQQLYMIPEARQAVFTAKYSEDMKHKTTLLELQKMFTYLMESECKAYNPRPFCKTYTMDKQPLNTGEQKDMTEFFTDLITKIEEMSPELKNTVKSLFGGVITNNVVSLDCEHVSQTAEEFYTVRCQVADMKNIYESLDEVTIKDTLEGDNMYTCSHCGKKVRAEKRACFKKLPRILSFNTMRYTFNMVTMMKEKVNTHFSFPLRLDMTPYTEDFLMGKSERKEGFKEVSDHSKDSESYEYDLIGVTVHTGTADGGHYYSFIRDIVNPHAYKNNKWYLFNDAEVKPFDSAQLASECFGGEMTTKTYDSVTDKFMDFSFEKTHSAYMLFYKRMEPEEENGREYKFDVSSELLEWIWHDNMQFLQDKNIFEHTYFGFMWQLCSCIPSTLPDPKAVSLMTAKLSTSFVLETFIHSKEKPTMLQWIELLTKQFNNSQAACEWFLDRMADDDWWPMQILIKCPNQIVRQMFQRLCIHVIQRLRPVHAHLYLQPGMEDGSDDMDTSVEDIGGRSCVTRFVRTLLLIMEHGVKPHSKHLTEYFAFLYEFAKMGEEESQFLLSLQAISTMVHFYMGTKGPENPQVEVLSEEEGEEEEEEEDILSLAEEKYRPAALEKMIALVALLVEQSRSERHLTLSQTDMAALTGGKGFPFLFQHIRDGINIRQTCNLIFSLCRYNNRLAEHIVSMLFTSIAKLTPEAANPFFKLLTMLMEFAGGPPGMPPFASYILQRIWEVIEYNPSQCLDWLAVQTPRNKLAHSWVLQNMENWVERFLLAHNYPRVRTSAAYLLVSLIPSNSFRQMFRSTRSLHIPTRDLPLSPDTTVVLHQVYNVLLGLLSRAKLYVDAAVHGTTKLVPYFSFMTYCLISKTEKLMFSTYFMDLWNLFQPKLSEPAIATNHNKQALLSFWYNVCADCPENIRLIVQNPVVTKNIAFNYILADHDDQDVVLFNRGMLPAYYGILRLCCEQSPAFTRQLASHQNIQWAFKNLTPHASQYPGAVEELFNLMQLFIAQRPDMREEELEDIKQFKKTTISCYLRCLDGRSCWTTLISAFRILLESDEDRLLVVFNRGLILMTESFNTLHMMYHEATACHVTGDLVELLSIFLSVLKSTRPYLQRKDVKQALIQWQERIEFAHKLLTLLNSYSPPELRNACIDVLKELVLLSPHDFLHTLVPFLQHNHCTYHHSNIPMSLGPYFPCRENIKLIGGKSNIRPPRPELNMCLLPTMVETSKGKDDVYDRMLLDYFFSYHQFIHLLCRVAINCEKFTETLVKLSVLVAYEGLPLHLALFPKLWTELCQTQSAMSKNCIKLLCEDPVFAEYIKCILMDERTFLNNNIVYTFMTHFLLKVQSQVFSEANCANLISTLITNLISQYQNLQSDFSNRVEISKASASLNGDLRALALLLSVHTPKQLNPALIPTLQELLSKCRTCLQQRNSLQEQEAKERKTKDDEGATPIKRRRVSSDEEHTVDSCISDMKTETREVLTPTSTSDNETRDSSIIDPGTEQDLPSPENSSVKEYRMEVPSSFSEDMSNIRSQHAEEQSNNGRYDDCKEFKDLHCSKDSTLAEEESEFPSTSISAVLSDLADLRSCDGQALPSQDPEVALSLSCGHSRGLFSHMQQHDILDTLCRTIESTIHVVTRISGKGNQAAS

O=C(CCl)N1CCC(c2nc3ccccc3o2)CC1
inactive: [1] -0.0485 | [2] -0.24 | [3] -0.183 | [4] 0.016 | [5] -0.231
